Six1-Eya2 blk: qHTS Assay for Inhibitors of the Six1/Eya2 Interaction. Homeobox protein SIX1 (Homo sapiens) + Protein phosphatase EYA2 (Homo sapiens), …. AlphaScreen GST-Six1/His-Eya2 binding, biochemical; stronger effect = lower value. activity change, % (test concentration not listed). 360,000 tested, 0.56% active. AID 651725, 2012; in the data active means activity change below about -65%; inconclusive means mostly about -30% to -63%; further: on the % scale 0 is the no-effect control and ±100 the full control effect
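AlphaScreen luminescence read after one hour at 37 °C in darkness. Pin-transferred compounds met GST-Six1 and His-Eya2 protein (5X stock 250 nM/500 nM) plus glutathione donor and Ni-chelate acceptor beads (5X, 50 ug/mL).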
CtBP-E1A inh: qHTS Assay for Inhibitors of the CtBP/E1A Interaction. CtBP / adenovirus E1A interaction (AlphaScreen). AlphaScreen GST-E1A/His-CtBP binding, 1536-well; stronger effect = lower value. activity change, % (no concentration beside the values). 340,000 tested, 0.49% active. AID 651724, 2012; in the data active means activity change below about -65%; inconclusive means mostly about -30% to -63%; further: on the % scale 0 is the no-effect control and ±100 the full control effect
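Homogeneous bead-based format: GST-tagged E1A captured on glutathione donor beads, His-tagged CtBP on nickel acceptor beads; compounds precede bead addition by 2 h at 37 °C.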
ATXN viability: Viability Counterscreen for Primary qHTS for Inhibitors of ATXN expression | S2 cells (HEK-293 line with an ATXN2-luciferase reporter) viability, CellTiter-Fluor protease fluorescence, 24 h | Potency, µM (doses to about 56.7 µM), usual class: cytotoxic | 400,000 tested, 0.49% active | AID 651635, 2014; further: potency means the concentration at half of the fitted maximal effect; nearly all actives have a fitted effect of over 40% in size
TGFb SMAD3 inh: qHTS for Inhibitors of TGF-b; HepG2 CAGA-GFP TGF-b/SMAD3 reporter, GFP fluorescence, 18 h; TGF-beta stimulated, 500 pg/mL final; Potency, µM (highest dose often 46.1 µM), inactives show top-dose activity, negative = inhibition, hits mostly inhibitors; 410,000 tested, 1.2% active; AID 588855, 2011; further: potency means the concentration at half of the fitted maximal effect; on the % scale 0 is the no-effect control and ±100 the full control effect; nearly all actives have a fitted effect of over 65% in size
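Using HEPG2 CAGA-GFP reporter cells at 1000 cells/well, we pinned test compounds, stimulated with recombinant TGF-beta (500 pg/mL final) and measured total well GFP after 18 h.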
ATXN2 expr inh: Primary qHTS for Inhibitors of ATXN expression; HEK-293 ATXN2-luciferase reporter, luminescence, 24 h; Potency, µM (highest dose often 57 µM), inactives show top-dose activity change, negative = inhibition, most hits filed as inhibitors; 360,000 tested, 0.72% active; further: potency means the concentration at half of the fitted maximal effect; on the % scale 0 is the no-effect control and ±100 the full control effect; nearly all actives have a fitted effect of over 55% in size
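ATXN2-luciferase reporter cells (luciferase flanked by upstream and downstream ATXN2 gene portions) were treated 24 h at 37 °C with compounds at up to 57 uM. SteadyGlo luminescence gave expression; GF-AFC fluorescence gave viability.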
HepG2 viability: qHTS for Inhibitors of TGF-b: Cytotox Counterscreen; Potency, µM (top dose mostly 46.1 µM), for inactives: top-dose activity change, negative = cytotoxicity, usual class: cytotoxic; 410,000 tested, 0.76% active; HepG2 CAGA-GFP viability, ATP luminescence, 18 h; further: potency means the concentration at half of the fitted maximal effect
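HepG2 CAGA-GFP cells (1000/well, DMEM with 1% FBS) received compound, then TGF-beta at 500 pg/mL final, and were incubated 18 hours at 37 degrees C. Viability was read by CellTiter-Glo luminescence. Media-only wells were set as complete cell-killing and DMSO as no toxicity.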
The depositor's hits bear a star; [ ] = dose if it differs, or a comment. The list is not random: actives were taken first. Their share in the collection is about 2.8%. Unless noted, the call rests on the fitted dose curve; in most records, active means well fitted curve in the direction sought with a large enough effect; inconclusive means small, poorly fitted or top-dose-only effect, or another doubt; inactive means no such curve, though single readings can be large; an effect the other way counts as inactive or inconclusive.

`O=C(CCS(=O)(=O)c1nc(-c2ccc3c(c2)OCO3)cc(C(F)(F)F)n1)Nc1ccc(F)cc1F` gave TGFb SMAD3 inh 18µM* and HepG2 viability -70%.
`COc1cccc(CN2C(=O)NC(C)(C3CCN(Cc4cc(Cl)ccc4O)CC3)C2=O)c1OC` (configuration not stated) gave ATXN viability inactive.
`CCOC(=O)C1CCN(c2ncnc3cc(OC)c(OC)cc23)CC1` gave Six1-Eya2 blk -8, CtBP-E1A inh 0, ATXN viability inactive, TGFb SMAD3 inh 13%, ATXN2 expr inh -5% and HepG2 viability -3%.
Cc1ccc(Nc2nc(N)nc(CC#N)n2)cc1 was read as Six1-Eya2 blk 3, CtBP-E1A inh 4, ATXN viability inactive, TGFb SMAD3 inh 13µM*, ATXN2 expr inh 36% and HepG2 viability -44%.
`Cc1ccc(N/C(N)=N/c2nc(C)cc(N3CCCCC3)n2)c(C)c1` gave Six1-Eya2 blk -19, ATXN viability inconclusive, TGFb SMAD3 inh inconclusive, ATXN2 expr inh 22µM* and HepG2 viability -22%.
CCOC(=O)[C@]12CCCC=C1N(Cc1ccco1)C(=O)[C@H](CC(=O)N1CCC(c3ccccc3)CC1)C2 was read as Six1-Eya2 blk -15, CtBP-E1A inh -11, ATXN viability inactive and ATXN2 expr inh 3%.
`Cc1cccc(COC[C@H](Cc2ccccc2)N2CCN(C(=O)c3cccc(C)c3)CCC2=O)c1` gave Six1-Eya2 blk 7, CtBP-E1A inh 4, ATXN viability 25µM* and ATXN2 expr inh -27%.
`Cc1ccc2[nH]c3c(=O)n(CC(=O)N(CCN(C)C)Cc4ccccc4)ncc3c2c1` gave ATXN viability inactive, TGFb SMAD3 inh 11µM*, ATXN2 expr inh 0% and HepG2 viability -72%.
`COc1ccc(NC(=O)Cc2c(C)n(C(=O)c3ccc(Cl)cc3)c3ccc(OC)cc23)cc1` gave Six1-Eya2 blk -2, CtBP-E1A inh 0, ATXN viability inactive, TGFb SMAD3 inh -8%, ATXN2 expr inh 5% and HepG2 viability 0%.
For COc1ccc(OC)c(-c2noc(CSc3nnc(-c4ccccc4)n3-c3ccccc3)n2)c1 the results were ATXN viability inactive, TGFb SMAD3 inh -4%, ATXN2 expr inh 7% and HepG2 viability -24%.
`CNC(=S)/N=C/NOCc1ccc(Cl)cc1Cl` gave Six1-Eya2 blk -1, CtBP-E1A inh -8, ATXN viability inconclusive, TGFb SMAD3 inh 14µM*, ATXN2 expr inh -22%[11.3 µM] and HepG2 viability -13%.
`COc1cc(-c2noc(C)c2/C=C/c2ccc(C(=O)O)cc2)cc(OC)c1OC` gave Six1-Eya2 blk -23, CtBP-E1A inh -1, ATXN viability inactive, TGFb SMAD3 inh -1%, ATXN2 expr inh -3% and HepG2 viability 1%.
Screening CCc1cccc(NC(=O)CCc2nc3cccnc3n2Cc2ccc(OC)cc2)c1 returned TGFb SMAD3 inh inconclusive and HepG2 viability -47%.
